# Assay results taken from PubChem BioAssay (NCI).
# This is part of a sample that, as a whole, favours compounds with a hit. Of some 83,000 tested, about 20% had one in any assay.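 The endpoint reported here, percent growth, reads 100 for growth as untreated, 0 for no net growth and -100 for all cells dead.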 The source made the active and inactive calls. The calls were made as follows: active = growth percent below 10; inactive = the rest.
# Test system: HL-60(TB) leukemia
# Experiment: NCI-60 one-dose screen, 48 h (100 = growth as untreated, 0 = no growth, -100 = all killed)
# Settings: 10 µM unless noted
row,Compound,growth
1,Clc1ccc2sc(-c3ccccc3)nc2c1,86.2% (inactive)
2,COc1ccc(C(=O)NCCNc2nccc(-c3c(-c4ccc(F)cc4)nc4sccn34)n2)cc1,88.9% (inactive)
3,CCOc1ccccc1/C=N\N=C(N/N=C/c1ccccc1OCC)N/N=C/c1ccccc1OCC,11.9% (inactive)
4,CCOC(=O)c1ccc(Nc2sc(C(=O)c3cccc([N+](=O)[O-])c3)c(N)c2C#N)cc1,4.04% (active)
5,COc1cc(C2C=C(c3ccc(Cl)cc3)N=C3SC(C)=CN32)cc(OC)c1OC (stereo not given),93.6% (inactive)
6,NS(=O)(=O)c1ccc(N=Nc2ccc(-c3nn4cc(-c5ccccc5)nc4s3)cc2)cc1,91.5% (inactive)
7,C[C@]12CCc3c(ccc4cc(O)ccc34)[C@@H]1CC[C@H]2O,86.7% (inactive)
8,CC1=C[S+](c2ccccc2)c2cccc3cc4ccccc4c1c23 (stereo not given),-50.3% (active)
9,COc1nc2c(cc1S(=O)(=O)c1ccccc1)CCc1c-2cnn1-c1ccc(Cl)cc1,90.5% (inactive)
10,Cc1cn([C@]2(CF)O[C@H](CO)C2C)c(=O)[nH]c1=O (stereo not given in full),105% (inactive)
11,O=C1c2c(O)cc(O)cc2-c2c(-c3ccc(O)cc3)oc3cc(O)cc1c23,17% (inactive)
12,Nc1nc(N)c2cc(NCc3ccc(Cl)c(Cl)c3)ccc2n1,-65.7% (active)
13,COc1ccc(-c2c(C#N)cnc(N)c2-c2nc3cc(C)c(C)cc3[nH]2)cc1,89.4% (inactive)
14,Cc1cccc2c3c(sc12)C(c1ccc(Cl)cc1)C(C#N)=C(N)O3 (stereo not given),-21% (active)
15,COc1ccc(C(=O)c2cc(C)c(OC)c(C)c2)c(OC)c1NC(C)=O,-26.3% (active)
16,N#C/C(=C\c1ccc(-c2ccc(F)cc2)o1)c1nc(-c2ccco2)cs1,98% (inactive)
17,NC(=S)N/N=C/c1ccc(Cl)cc1,103% (inactive)
18,CC(=O)c1cc(O)ccc1O,62.1% (inactive)
19,COc1ccc(/C=C(\C(=O)NCc2cccnc2)S(=O)(=O)c2ccccc2)cc1OC,33% (inactive)
20,Fc1ccc2[nH]cc(SSc3c[nH]c4ccc(F)cc34)c2c1,-32.3% (active)

row,Compound,growth
1,CN(C)C1=NCCN1,97.9% (inactive)
2,c1ccc(-c2ccc(-c3nc4ccccc4[nH]3)cc2)cc1,66.7% (inactive)
3,CC(Oc1ccc(Cl)cc1)c1ccccc1 (stereo not given),93.6% (inactive)
4,N=c1nc(N2CCCCC2)cc(N)n1O,92.4% (inactive)
5,Cc1ccc(/C=C/c2c(C(=O)/C=C/c3ccccc3)c(C)nc3ccccc23)cc1,14.8% (inactive)
6,CC(=O)c1cc2c(N)c(C(=O)Nc3cccc(Cl)c3)sc2nc1C,48.9% (inactive)
7,CC1(C)CC[C@]2(CO)CC[C@]3(C)[C@H](CC[C@@H]4[C@@]5(C)CC[C@H](O)C(C)(C)[C@@H]5CC[C@]43C)[C@H]2[C@H]1O,117% (inactive)
8,C=C1C(=O)O[C@H]2[C@H]1CC/C(COC(=O)c1ccc(C#N)cc1)=C\CC[C@@]1(C)O[C@@H]21,-33.6% (active)
9,COc1cccc(Cn2cc3c(c2)-c2oncc2CC3)c1,1.64% (active)
10,COc1cc(/C=C/C(=O)c2ccc(Nc3nc(Nc4ccccc4)nc(Nc4ccc(Cl)cc4)n3)cc2)cc(OC)c1OC,64.5% (inactive)
11,Cc1ccc(C(=O)Nc2nc3c(s2)CN(Cc2ccccc2)CC3)cn1,92.6% (inactive)
12,Oc1ccccc1N=Cc1c(O)ccc2ccccc12,8.97% (active)
13,NS(=O)(=O)c1ccc(C(=O)N=Nc2c(O)[nH]c3c(F)cccc23)cc1,102% (inactive)
14,c1ccc2c(c1)Oc1ccccc1C2C1c2ccccc2Oc2ccccc21,99.4% (inactive)
15,COc1nc2c(cc1S(=O)(=O)c1ccccc1)CCc1c-2cnn1Cc1ccccc1,26.1% (inactive)
16,COc1ccncc1C#Cc1cncc(C(=O)Nc2ccc(CN3CCN(C)CC3)c(C(F)(F)F)c2)c1,8.01% (active)
17,O=c1[nH]c(N2CCC(Cc3ccccc3)CC2)nc2sc3c(c12)CCCC3,95.7% (inactive)
18,CN1C(=O)C2(Nc3cc(Cl)ccc3S2)c2cc(Cl)ccc21 (stereo not given),97.8% (inactive)
19,C[C@@H]1CC[C@@H]2[C@@H]1[C@H](OC(=O)/C=C/c1ccccc1)[C@]1(C3CCCCC3)C[C@@H](NC(=O)CO)[C@@]2(C)O1,104% (inactive)
20,Cc1ccc2c(n1)C[C@H](C(C)(C)O)CC[C@H]2C,103% (inactive)
